TDP1 cell CPT – qHTS for Inhibitors of human tyrosyl-DNA phosphodiesterase 1 (TDP1): qHTS in cells in presence of CPT; 420,000 compounds, 12% hits; Potency, µM (doses to about 46.2 µM), without a hit: at the highest dose activity change, negative = growth inhibition, hits mostly inhibitors; chicken DT40 Tdp1-/-;hTDP1 cells + 20 nM CPT, ATP luminescence, 48 h; further: potency means the concentration at half of the fitted maximal effect; nearly all actives have a fitted effect of over 55% in size
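Chicken DT40 Tdp1-/- cells complemented with human TDP1, 400 cells/well, exposed to compounds plus 20 nM camptothecin for at least 48 h at 37 C; viability read as ATP content by CellTiter-Glo luminescence.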
TDP1 cell noCPT – qHTS for Inhibitors of human tyrosyl-DNA phosphodiesterase 1 (TDP1): qHTS in cells in absence of CPT. DT40 Tdp1-/- hTDP1 cells, no CPT, ATP luminescence, 48 h. Potency, µM (highest dose often 46.2 µM), inactives show at the highest dose activity change, negative = growth inhibition, most hits filed as inhibitors. 420,000 compounds, 15% hits; further: potency means the concentration at half of the fitted maximal effect; nearly all actives have a fitted effect of over 55% in size
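A cellular qHTS used chicken DT40 cells lacking endogenous Tdp1 but carrying stably transfected human TDP1. Compounds were applied without camptothecin, and cell growth kinetics were judged by ATP-dependent luminescence after ≥48 hr.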
HT1080 IDH1KD tx – qHTS for induction of synthetic lethality in tumor cells producing 2HG: qHTS for the HT-1080-IDH1KD cell line; HT-1080 IDH1 knockdown viability, ATP luminescence, 48 h; Potency, µM (series often up to 46.1 µM), inactives show at the top dose activity, negative = toxicity, most hits filed as cytotoxic; 360,000 compounds, 2% hits; AID 686971, 2013;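 further: potency means the concentration at half of the fitted maximal effect; 0% = DMSO wells and -100% = cell-free medium wells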
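Knockdown cells (IDH1KD HT-1080) received compounds 2 h after plating at 750 cells/well and were kept 48 h at 37 °C in 5% FBS RPMI. A CellTiter-Glo luminescence read gave % activity for curve fitting.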
uPA surface inh – qHTS for Inhibitors of Cell Surface uPA Generation. cell surface uPA generation assay, qHTS. Potency, µM (top dose mostly 38.3 µM), for inactives: at the top dose activity change, negative = inhibition, hits mostly inhibitors. 330,000 compounds, 0.31% hits; active means well fitted inhibition curve with a large enough effect; inconclusive means small, poorly fitted or top-dose-only effect; inactive means no such curve, though single readings can be large or run the other way; tested in mouse RAW 264.7 cells; further: potency means the concentration at half of the fitted maximal effect; nearly all actives have a fitted effect of over 55% in size
IL-1B inflam inh – qHTS for Inhibitors of Inflammasome Signaling: IL-1-beta AlphaLISA Primary Screen; THP-1 LPS/ATP IL-1B secretion, AlphaLISA, 16 h; stronger effect = lower value; activity change, % at 57.5 µM; 360,000 compounds, 4.7% hits; in the data active means activity change below about -50%; inconclusive means mostly about -30% to -49%
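Secreted IL-1B measured by AlphaLISA bead assay after 16 h compound exposure of THP-1 cells; compounds (final up to 57.5 uM) added 1 h before LPS (250 ng/mL) and ATP (1.25 mM) stimulation; lower signal means less secretion.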
HT1080NT lethal – qHTS for induction of synthetic lethality in tumor cells producing 2HG: qHTS for the HT-1080-NT fibrosarcoma cell line; HT-1080-NT fibrosarcoma viability, CellTiter-Glo ATP luminescence, 48 h; Potency, µM (series often up to 46.1 µM), without a hit: at the highest dose activity, negative = less viability, actives largely listed as cytotoxic; 360,000 compounds, 1.6% hits; AID 686970, 2013;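 further: NT is the 2HG producing partner of a matched IDH1 knockdown line; potency means the concentration at half of the fitted maximal effect; 0% = DMSO-treated cells and -100% = media-only wells without cells; nearly all actives have a fitted effect of over 55% in size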
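HT-1080-NT fibrosarcoma cells (2HG-overproducing), 750 cells/well in RPMI with 5% FBS, dosed after 2 h and incubated 48 h at 37C. CellTiter-Glo luminescence normalized to DMSO and no-cell wells; concentration-response curves fitted and classed.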
Active calls of the source: *. Most compounds without a hit are left out; they make up all but 19% or so of the library. Unless noted, the call rests on the fitted dose curve; in most records, active means well fitted curve in the direction sought with a large enough effect; inconclusive means small, poorly fitted or top-dose-only effect, or another doubt; inactive means no such curve, though single readings can be large; an effect the other way counts as inactive or inconclusive. Unless noted, on the % scale 0 is the no-effect control and ±100 the full control effect.

How did Cc1ccc(Cl)cc1N1CCN(C(=O)c2cccn2-c2nnc(N3CCCC3)s2)CC1 do in these assays?
TDP1 cell CPT: 11.6µM*; TDP1 cell noCPT: 14.6µM*

What do the screens show for `O=C1NC[C@H](Cc2ccccc2)N(C[C@@H]2CCCN2C[C@H](Cc2ccccc2)N2C[C@H](Cc3ccc(O)cc3)N(CCc3ccccc3)C(=O)C2=O)C1=O`?
TDP1 cell CPT: inconclusive; TDP1 cell noCPT: inconclusive; HT1080 IDH1KD tx: inconclusive; IL-1B inflam inh: -60.3*; HT1080NT lethal: inconclusive

What do the screens show for `Cc1cc(CN(C)C(=O)c2cc(COc3ccc4ncccc4c3)on2)on1`?
TDP1 cell CPT: 7.31µM*; TDP1 cell noCPT: 6.51µM*; HT1080 IDH1KD tx: inconclusive; uPA surface inh: -4.4%; IL-1B inflam inh: -0.5; HT1080NT lethal: -22.6%

How did O=C(NCc1ccccc1)c1onc(CSc2ccc(F)cc2)c1C(=O)NCc1ccccc1 do in these assays?
TDP1 cell CPT: 18.4µM*; TDP1 cell noCPT: inconclusive; HT1080 IDH1KD tx: 5.8%; uPA surface inh: 4.1%; IL-1B inflam inh: -7.9; HT1080NT lethal: -7.0%

How did CCC(c1ccccc1)C(CC)c1cc(O)c(O)c(O)c1 (stereo not drawn) do in these assays?
TDP1 cell CPT: 16.4µM*; TDP1 cell noCPT: 8.2µM*; HT1080 IDH1KD tx: inconclusive; uPA surface inh: -8.4%; IL-1B inflam inh: -78.3*; HT1080NT lethal: inconclusive

What do the screens show for `Cc1ccc(NC(=O)CSc2ncc3ccccn23)cc1C`?
TDP1 cell CPT: inconclusive; TDP1 cell noCPT: inconclusive; HT1080 IDH1KD tx: 5.4%; uPA surface inh: -5.1%; IL-1B inflam inh: -10.7; HT1080NT lethal: 7.8%

What do the screens show for `Cc1cc(C)cc(C(=O)Nc2ccc(N3CCN(C(=O)c4ccco4)CC3)cc2)c1`?
TDP1 cell CPT: inconclusive; TDP1 cell noCPT: 16.4µM*; HT1080 IDH1KD tx: -2.6%; uPA surface inh: -6.8%; IL-1B inflam inh: -51.9*; HT1080NT lethal: -2.8%

How did O=c1oc(CCO)cc2ccc(Br)cc12 do in these assays?
TDP1 cell CPT: -0.1%; TDP1 cell noCPT: 5.6%; HT1080 IDH1KD tx: 4.4%; uPA surface inh: 2.4%; IL-1B inflam inh: 11.2; HT1080NT lethal: 0.1%

How did O=C(c1ccc2c(=O)n(Cc3ccc4c(c3)OCO4)c(=S)[nH]c2c1)N1CCCCC1 do in these assays?
TDP1 cell CPT: inconclusive; TDP1 cell noCPT: inconclusive; HT1080 IDH1KD tx: 9.0%; uPA surface inh: 3.8%; IL-1B inflam inh: 12.3; HT1080NT lethal: 9.2%

Results for Cc1ccn2c(NC(=O)c3ccccc3)c(-c3ccccc3)nc2c1 ?
TDP1 cell CPT: 20.0%; TDP1 cell noCPT: 3.7%; HT1080 IDH1KD tx: -0.1%; uPA surface inh: 2.6%; IL-1B inflam inh: 2.2; HT1080NT lethal: -7.3%

What do the screens show for `O=C(NC(Cc1ccccc1)C(=O)O)/C(=C/c1ccc(Cl)cc1)NC(=O)c1ccco1` (stereo not drawn)?
TDP1 cell CPT: -5.6%; TDP1 cell noCPT: -0.1%; HT1080 IDH1KD tx: -0.2%; uPA surface inh: -3.0%; IL-1B inflam inh: -1.7; HT1080NT lethal: 8.6%

How did Cc1ccc(/C=C(\C#N)C(=O)NCc2ccco2)o1 do in these assays?
TDP1 cell CPT: -2.9%; TDP1 cell noCPT: -1.8%; HT1080 IDH1KD tx: 1.5%; uPA surface inh: 7.3%; IL-1B inflam inh: -15.9; HT1080NT lethal: 14.3%

Results for Cc1ccc(-c2cnc(C(O)c3cccc(Cl)c3)[nH]2)cc1 (stereo not drawn) ?
TDP1 cell CPT: -76.8%; TDP1 cell noCPT: inconclusive; HT1080 IDH1KD tx: inconclusive; IL-1B inflam inh: -0.3; HT1080NT lethal: inconclusive

How did C[n+]1c2n(c3ccccc31)N=C(c1ccc(-c3ccccc3)cc1)CS2 do in these assays?
TDP1 cell CPT: 0.581µM*; TDP1 cell noCPT: 0.517µM*; HT1080 IDH1KD tx: inconclusive; uPA surface inh: inconclusive; IL-1B inflam inh: inconclusive; HT1080NT lethal: inconclusive
